# Measured values as given in PubChem BioAssay.
# Values joined by “and” are separate entries in the source; they are usually repeats but may differ in a detail not shown here. Equal entries are not always repeated. Active and inactive are the calls of the source. Unless noted, no stated cut-off is given here; in the data, active means inhibition above about 80%; inactive means the rest.
# Assays:
# [1] = LFS_MB_P medulloblastoma growth inhibition, cell-based, chromothripsis tumors, cisplatin or BGB combos (AID 1671449); settings: LFS_MB_P medulloblastoma cells;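 further: cells exposed for 96 hours; 0% = vehicle DMSO and 100% = killing by high DMSO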
# [2] = HDN33 neuroblastoma growth inhibition, cell-based, chromothripsis tumors, cisplatin or BGB combos (AID 1671450); settings: HDN33 neuroblastoma cells, stronger effect = higher value;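 further: cells exposed to compound for four days; 0% = vehicle DMSO and 100% = cell killing by high DMSO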
# [3] = ICB984 medulloblastoma cell growth inhibition, synergistic combos for chromothripsis tumors, cisplatin or BGB combos (AID 1671451; call rule not given here;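 further: cells exposed for 96 hours before readout; 0% = vehicle DMSO and 100% = killing by high DMSO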); settings: ICB984 medulloblastoma cells, drug combinations, stronger effect = higher value
# [4] = LFS_MB_1R medulloblastoma cell growth inhibition, synergistic combos for chromothripsis tumors, cisplatin or BGB combos (AID 1671452); settings: LFS_MB_1R medulloblastoma cells, stronger effect = higher value;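 further: cells exposed for 96 hours before readout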
# [5] = HTB85 osteosarcoma cell growth inhibition, synergistic combos for chromothripsis tumors, BGB or cisplatin IC20 combos (AID 1671453); settings: HTB85 osteosarcoma cells, drug combinations, stronger effect = higher value;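 further: cells exposed for 96 hours before readout; 0% = vehicle DMSO and 100% = high DMSO killing control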
# [6] = CRL2098 osteosarcoma cell growth inhibition, synergistic combos for chromothripsis tumors, BGB or cisplatin IC20 combos (AID 1671454); settings: CRL2098 osteosarcoma cells, drug combinations, stronger effect = higher value;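 further: cells exposed for 96 h before readout; 0% = vehicle DMSO and 100% = killing by high DMSO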
# [7] = HD-MB03 medulloblastoma cell growth inhibition, synergistic combos for chromothripsis tumors, BGB or cisplatin IC20 combos (AID 1671455; in the data active means inhibition above about 83%;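 further: 0% = vehicle DMSO and 100% = high DMSO as cytotoxic control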); settings: HD-MB03 medulloblastoma cells, stronger effect = higher value
# [8] = UWB1.289 ovarian carcinoma cell growth inhibition, synergistic combos for chromothripsis tumors, BGB or cisplatin combos (AID 1671456); settings: UWB1.289 ovarian carcinoma cells, stronger effect = higher value;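 further: cells exposed to compound for four days; 0% = vehicle DMSO and 100% = killing by high DMSO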
# [9] = LFS_MB_2R medulloblastoma cell growth inhibition, synergistic combos for chromothripsis tumors, cisplatin combos (AID 1671457); settings: LFS_MB_2R medulloblastoma cells, stronger effect = higher value;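 further: cells exposed to compound for four days before readout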
# [10] = MDA-MB-436 breast carcinoma cell growth inhibition, synergistic combos for chromothripsis tumors, BGB or cisplatin combos (AID 1671458; call rule not given here;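 further: cells exposed for 96 hours; 0% = vehicle DMSO and 100% = killing by high DMSO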); settings: MDA-MB-436 breast carcinoma growth inhibition, drug combinations, stronger effect = higher value
# [11] = UWB1.289_BRCA1 ovarian cancer growth, cell-based, BGB or cisplatin combinations (AID 1671459); settings: UWB1.289 BRCA1 ovarian carcinoma, drug combinations, stronger effect = higher value
# [12] = human astrocyte viability loss, single and combined drugs, cytotoxicity control for chromothriptic childhood tumor combination screen, cell-based, BGB or cisplatin IC20 combos (AID 1671460); settings: Human astrocytes, drug combinations, stronger effect = higher value;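 further: cells exposed to compounds for 96 hours before viability readout; 0% = vehicle and 100% = killing control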
# [13] = growth inhibition of BT084 medulloblastoma cells, cell-based, ICGC_MB145, cisplatin and BGB IC40 combos (AID 1671461); settings: drug combinations, stronger effect = higher value;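 further: cells exposed to drugs for 96 hours; 0% = vehicle DMSO and 100% = high DMSO full killing control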
# [14] = growth inhibition of RCMB18 medulloblastoma cells, cell-based, cisplatin and BGB IC40 combos (AID 1671462); settings: stronger effect = higher value;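 further: cells exposed to compound for four days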
# [15] = growth inhibition of CRL1545 osteosarcoma cells, cell-based, cisplatin and BGB IC20 combos (AID 1671464); settings: stronger effect = higher value;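 further: cells exposed to compound for 96 hours before readout; 0% = vehicle DMSO and 100% = high DMSO killing control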
# [16] = antimalarial activity against Dd2 strain (AID 2302;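 active means growth inhibition above 50% at the single 2 µM test dose, taken to imply half-maximal potency below 2 µM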;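 further: 0% = DMSO untreated growth and 100% = chloroquine plus artemisinin killed control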); settings: P. falciparum Dd2 in RBCs, LDH growth readout, 72 h; at 2 µM; stronger effect = higher value
# [17] = HepG2 cytotoxicity, primary screen, cytotoxicity control for P. falciparum antimalarial project, cell-based, ATP luminescence (AID 2303;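 active means inhibition above 50%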;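 further: 0% = DMSO wells and 100% = digitonin-killed cells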); settings: HepG2 viability, 24-48 h, at 10 µM, stronger effect = higher value
# [18] = biological target: L-lactate dehydrogenase (Plasmodium falciparum (isolate CDC / Honduras)) (UniProt Q27743); test: PfLDH activity inhibition – cell lysate, 3D7 strain, counter-screen for P. falciparum growth inhibition project (AID 2304; call rule not given here;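 further: 0% = vehicle and 100% = reference inhibitor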); settings: P. falciparum 3D7 crude extract, LDH APAD/NBT absorbance; at 2 µM; stronger effect = higher value
# L-lactate dehydrogenase (Plasmodium falciparum (isolate CDC / Honduras)), sequence (Q27743 whole entry, looked up): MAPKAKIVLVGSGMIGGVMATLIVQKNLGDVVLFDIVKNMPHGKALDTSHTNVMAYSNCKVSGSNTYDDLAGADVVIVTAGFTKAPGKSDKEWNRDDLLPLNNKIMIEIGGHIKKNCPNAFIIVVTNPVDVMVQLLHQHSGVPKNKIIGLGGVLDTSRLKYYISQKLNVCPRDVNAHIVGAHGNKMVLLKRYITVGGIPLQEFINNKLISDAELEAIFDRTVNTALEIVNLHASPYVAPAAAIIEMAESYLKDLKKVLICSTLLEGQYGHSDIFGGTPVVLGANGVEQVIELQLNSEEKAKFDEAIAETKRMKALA
# [19] = inhibition of 3D7 malaria parasite growth – strain 3D7 (AID 2306; call rule not given here;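 further: 0% = DMSO wells and 100% = chloroquine plus artemisinin control wells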); settings: P. falciparum 3D7 erythrocytic growth, LDH absorbance, 72 h; at 2 µM; stronger effect = higher value
# [20] = circadian clock period modulators, cell-based, LOPAC library, luminescence reporter (AID 2774; call rule not given here;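 further: values are relative to mean of DMSO wells on each plate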); settings: circadian reporter cells, at 7 µM, actives lie on both sides
# [21] = measured here: combination with BGB IC40, at 0.05 µM
# [22] = measured here: with BGB IC20 combination, at 0.5 µM
# [23] = measured here: with cisplatin IC20 combination, at 0.5 µM
# [24] = measured here: combination with cisplatin, at 0.5 µM
# [25] = measured here: combination with cisplatin, at 5 µM
structure (smiles),measurement,setting,value
Cc1c(N)nc(C(CC(N)=O)NCC(N)C(N)=O)nc1C(=O)NC(C(=O)NC(C)C(O)C(C)C(=O)NC(C(=O)NCCc1nc(-c2nc(C(=O)NCCC[S+](C)C)cs2)cs1)C(C)O)C(O[C@@H]1O[C@@H](CO)[C@@H](O)[C@H](O)[C@@H]1O[C@H]1O[C@H](CO)[C@@H](O)[C@H](OC(N)=O)[C@@H]1O)c1cnc[nH]1 (stereo partly drawn),inhibition,"[1]; at 0.5 µM, stronger effect = higher value",-26.9% (inactive) and -11.5% (inactive)
same,inhibition,"[1]; measured here: combination with BGB IC20, at 0.005 µM",28.9% and -33.7%
same,inhibition,"[1]; measured here: combination with BGB IC40, at 0.005 µM",-4.08% and -32.1%
same,inhibition,[1]; [21],1.25% and -43.8%
same,inhibition,"[1]; measured here: combination with cisplatin, at 0.5 µM, stronger effect = higher value",-37.7% and -28%
same,inhibition,"[1]; measured here: combination with cisplatin, at 5 µM, stronger effect = higher value",-0.936% and -58.3%
same,inhibition,"[2]; BGB combo, at 5 µM",94.9% and 96.7%
same,inhibition,[2]; at 0.5 µM,56.2% (inactive) and 63.6% (inactive)
same,inhibition,"[2]; cisplatin combo, at 5 µM",90% and 97.3%
same,inhibition,[2]; [22],57.4% and 65.6%
same,inhibition,[2]; [23],46.8% and 53.3%
same,inhibition,"[2]; single agent, at 5 µM",95% and 97.6%
same,inhibition,"[3]; BGB IC20 combo, at 0.005 µM",15.2% and 12.8%
same,inhibition,"[3]; BGB IC40 combo, at 0.005 µM",-5.04% and -17.2%
same,inhibition,"[3]; BGB IC40 combo, at 0.05 µM",2.59% and -11.2%
same,inhibition,[3]; at 0.5 µM,-18.3% (inactive) and -34.3% (inactive)
same,inhibition,"[3]; cisplatin combo, at 0.05 µM",-0.135% and -15.2%
same,inhibition,"[3]; cisplatin combo, at 0.5 µM",-22.6% and -41.3%
same,inhibition,"[3]; cisplatin combo, at 5 µM",-35.8% and -29.6%
same,inhibition,"[3]; measured here: 5 uM single agent, at 5 µM",-30.1% and -12.5%
same,inhibition,[4]; at 0.5 µM,-1.28% (inactive) and 4.59% (inactive)
same,inhibition,[4]; [21],-22.4% and 5.32%
same,inhibition,[4]; [24],19.1% and 22.6%
same,inhibition,[4]; [25],2.08% and 20.3%
same,inhibition,[5]; at 0.5 µM,23% (inactive) and 30.3% (inactive)
same,inhibition,"[5]; measured here: with BGB IC20, at 0.5 µM",21.6% and 26.9%
same,inhibition,"[5]; measured here: with BGB IC20, at 5 µM",61.8% and 92.6%
same,inhibition,"[5]; measured here: with cisplatin IC20, at 0.5 µM",14.2% and 23.1%
same,inhibition,"[5]; measured here: with cisplatin IC20, at 5 µM",54.6% and 74.3%
same,inhibition,"[5]; single agent, at 5 µM",73.7% and 82.2%
same,inhibition,[6]; at 0.5 µM,33.9% (inactive) and 38.3% (inactive)
same,inhibition,"[6]; measured here: combination with BGB at IC20, at 0.5 µM",21% and 37.5%
same,inhibition,"[6]; measured here: combination with cisplatin at IC20, at 0.5 µM",31% and 27.7%
same,inhibition,[7]; at 0.5 µM,48.5% (inactive) and 64.8% (inactive)
same,inhibition,"[7]; measured here: combo with BGB at IC20, at 0.5 µM",54.2% and 75.3%
same,inhibition,"[7]; measured here: combo with cisplatin at IC20, at 0.5 µM",40% and 68.2%
same,inhibition,[8]; at 0.5 µM,22.8% (inactive) and 41.7% (inactive)
same,inhibition,"[8]; measured here: inhibition with BGB combination, at 0.05 µM",12.4% and -1.23%
same,inhibition,"[8]; measured here: inhibition with cisplatin combination, at 0.05 µM",12.6% and 30.8%
same,inhibition,[9]; at 0.5 µM,-1.61% (inactive) and -19.6% (inactive)
same,inhibition,[9]; [24],1.34% and -24.5%
same,inhibition,[9]; [25],-27.5% and -11.4%
same,inhibition,[10]; at 0.5 µM,15.9% (inactive) and 17.6% (inactive)
same,inhibition,"[10]; measured here: BGB combination, at 0.5 µM",8.64% and 0.685%
same,inhibition,"[10]; measured here: BGB combination, at 5 µM",29.8% and 10.1%
same,inhibition,"[10]; measured here: cisplatin combination, at 0.5 µM",17.1% and 11.9%
same,inhibition,"[10]; measured here: cisplatin combination, at 5 µM",42.7% and 28.7%
same,inhibition,"[11]; BGB combination, concentration series, at 5 µM",33.2% and 41.4%
same,inhibition,[11]; at 0.5 µM,17% (inactive) and 31.1% (inactive)
same,inhibition,"[11]; cisplatin combination, concentration series, at 5 µM",31.9% and 22.9%
same,inhibition,[12]; at 0.5 µM,35.7% (inactive) and 41.9% (inactive)
same,inhibition,"[12]; measured here: combo with BGB IC20, at 0.5 µM",41.1% and 49.2%
same,inhibition,"[12]; measured here: combo with cisplatin IC20, at 0.5 µM",9.83% and 15.3%
same,inhibition,[13]; at 0.5 µM,-4.03% (inactive) and -7.21% (inactive)
same,inhibition,"[13]; cisplatin combination, at 0.5 µM",-3.29% and -12.5%
same,inhibition,"[13]; cisplatin combination, at 5 µM",4.08% and 10.3%
same,inhibition,"[13]; measured here: BGB IC40 combination 0.05 uM, at 0.05 µM",-1.66% and -25.1%
same,inhibition,"[13]; single agent, at 5 µM",-12.7% and -10.7%
same,inhibition,[14]; at 0.5 µM,32.3% (inactive) and -22.9% (inactive)
same,inhibition,"[14]; cisplatin combo, at 5 µM",15.5% and 7.73%
same,inhibition,"[14]; measured here: BGB IC40 combination, at 0.05 µM",-15.7% and -30.1%
same,inhibition,[14]; [24],27.9% and 2.02%
same,inhibition,"[14]; single agent, at 5 µM",-20% and -46.7%
same,inhibition,[15]; at 0.5 µM,32% (inactive) and 45.1% (inactive)
same,inhibition,[15]; [22],25.4% and 41.5%
same,inhibition,[15]; [23],33.8% and 46%
same,inhibition,"[15]; single agent, at 0.05 µM",23% and 12.8%
same,inhibition,"[15]; single agent, at 5 µM",88.5% and 95.5%
Cc1ccc(C[C@H](C)NC[C@H](O)c2cccc(C(F)(F)F)c2)cc1,growth inhibition,[16],54% (active)
same,inhibition,[17],5% (inactive)
same,inhibition,[18],-1% (inactive)
same,growth inhibition,[19],100% (active)
CCN1C[C@]2(C)CC[C@H](O)[C@@]34C5C[C@@H]6[C@@H](OC)C[C@@](O)(C5[C@H]6O)[C@@H](CC23)C14 (stereo partly drawn),period change,[20],0.055 h (inactive)
